We go through twelve compounds from PubChem BioAssay (NCI).

The panel holds about 83,000 compounds, 20% with a hit somewhere; the sample as a whole holds those more often.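 Results are percent growth after 48 hours of single-concentration exposure. 100 means growth as in untreated cells, lower positive values show inhibition; negative values down to -100 show cell death.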 A number with no mark means an inactive call. The source made the active and inactive calls. The calls were made as follows: active = growth percent below 10; inactive = the rest.

Among the test systems are NCI-H23 lung; NCI-H322M lung; HOP-62 NSCLC; HOP-92 NSCLC; NCI-H522 lung; A549/ATCC NSCLC; 786-0 renal; COLO 205 colon; DU-145 prostate.
Holding throughout (assay): NCI-60 one-dose screen, 48 h (100 = growth as untreated, 0 = no growth, -100 = all killed)
Common to all, as to settings: 10 µM unless noted

For the compound `O=S1(=O)CCN(Cc2ccccc2)CC1`, the growth is 98.4% with NCI-H23 lung; 110% in the assay with NCI-H322M lung; 96.7% in the assay with HOP-62 NSCLC; 79.5% with HOP-92 NSCLC; 104% in the assay with NCI-H522 lung; 104% in the assay with A549/ATCC NSCLC. Moreover, the values for the growth with 786-0 renal, in the assay with COLO 205 colon and with DU-145 prostate were 95.3%, 107% and 103%, respectively.
In the case of `CCN1C(=O)N(CC)C2C1NN=c1s/c(=C3\C(=O)N(CC(C)(C)C)c4ccccc43)c(=O)n12` (stereo not given), the growth in the assay with NCI-H23 lung is 45%; in the assay with NCI-H322M lung, 60.5%; in the assay on HOP-62 NSCLC, 47%; in the assay with HOP-92 NSCLC, 78.6%; in the assay on NCI-H522 lung it was -4.26% (active); in the assay on A549/ATCC NSCLC, 30.1%. Also, the results for the growth in the assay with 786-0 renal and in the assay on DU-145 prostate were 39.9% and 6.12% (active), respectively.
For the compound `CCN1C(=O)N(c2ccccc2)C2NN=c3s/c(=C4\C(=O)N(C(C)C)c5ccccc54)c(=O)n3C21` (stereo not given), the growth in the assay on NCI-H23 lung is 46.5%; with NCI-H322M lung, 54.4%; in the assay with HOP-62 NSCLC, 36.2%; with HOP-92 NSCLC, 95.7%; in the assay with NCI-H522 lung, 14.7%; with A549/ATCC NSCLC, 21%. Moreover, the figures for the growth with 786-0 renal, with COLO 205 colon and in the assay on DU-145 prostate were 28.3%, 2.82% (active) and 9.07% (active), respectively.
With `Cc1nc2ccccc2c(/C=C/c2ccccc2)c1C(=O)/C=C/c1ccc(Cl)cc1`, the growth with NCI-H23 lung was 34.8%; in the assay with NCI-H322M lung, 50%; with HOP-62 NSCLC it was 11.7%; in the assay on HOP-92 NSCLC, 46.9%; with NCI-H522 lung, -18.9% (active); in the assay on A549/ATCC NSCLC, 25.3%. The results for the growth in the assay with 786-0 renal, in the assay on COLO 205 colon and in the assay on DU-145 prostate were 2.52% (active), 31.3% and 4.72% (active), respectively.
`CCOC(=O)c1cnc2ccc(Cl)cc2c1NCCCN(C)C`: the growth is 22% with NCI-H23 lung; 10.4% in the assay on NCI-H322M lung; 8.63% (active) in the assay on HOP-62 NSCLC; 41.1% in the assay with HOP-92 NSCLC; -17.5% (active) with NCI-H522 lung; 4.15% (active) in the assay on A549/ATCC NSCLC. In addition, the growth with 786-0 renal is 8.14% (active); in the assay on COLO 205 colon, 31.4%; in the assay with DU-145 prostate, 19.2%.
For the compound `NC1C(N)C(N)C1N` (stereo not given), the growth is 102% in the assay on NCI-H23 lung; 99.7% with NCI-H322M lung; 104% in the assay with HOP-62 NSCLC; 79.6% in the assay with HOP-92 NSCLC; 91.5% with NCI-H522 lung; 99.8% with A549/ATCC NSCLC. Further, the growth in the assay with 786-0 renal is 105%; in the assay with COLO 205 colon, 107%; with DU-145 prostate, 134%.
On to `COC(=O)c1c2c(c(C)[n+]([O-])c1C)C(=O)C=C(NCc1ccccc1)C2=O`, for which the growth was -50% (active) in the assay on NCI-H23 lung; -5.71% (active) in the assay on NCI-H322M lung; 2.96% (active) with HOP-62 NSCLC; -27.2% (active) with HOP-92 NSCLC; -26.1% (active) in the assay on NCI-H522 lung; -4.94% (active) with A549/ATCC NSCLC. Further, the values for the growth in the assay on 786-0 renal and in the assay with DU-145 prostate were 4.63% (active) and -92.7% (active), respectively.
For the compound `COc1cc2c(cc1OC)C(=O)C(CC1CCN(C(=O)Nc3ccc(C)cc3)CC1)C2` (stereo not given), the growth in the assay with NCI-H23 lung was 100%; with NCI-H322M lung, 95.7%; in the assay with HOP-62 NSCLC, 99.1%; with HOP-92 NSCLC it was 62.5%; in the assay on NCI-H522 lung, 87.8%; in the assay with A549/ATCC NSCLC, 108%. The growth in the assay on 786-0 renal is 101%; with COLO 205 colon, 110%; with DU-145 prostate, 104%.
Consider `Nc1cccc(Nc2cc(S(=O)(=O)O)c(N)c3c2C(=O)c2ccccc2C3=O)c1`, for which the growth with NCI-H23 lung is 109%; with NCI-H322M lung, 124%; in the assay on HOP-62 NSCLC it was 114%; in the assay with HOP-92 NSCLC it was 132%; in the assay with NCI-H522 lung, 82.5%; in the assay with A549/ATCC NSCLC, 102%. The growth was 111% in the assay with 786-0 renal, 110% in the assay on COLO 205 colon and 119% in the assay on DU-145 prostate.
Regarding `CCOC(=O)C1=C(C)N=c2s/c(=C\c3cc(Cl)ccc3O)c(=O)n2C1c1ccc(OC)cc1` (stereo not given), the growth with NCI-H23 lung is 88.1%; in the assay on NCI-H322M lung, 104%; in the assay with HOP-62 NSCLC, 110%; in the assay on HOP-92 NSCLC, 69.2%; with NCI-H522 lung, 81%; in the assay with A549/ATCC NSCLC, 94.9%. The growth in the assay with 786-0 renal is 94.6%; in the assay on COLO 205 colon, 101%; with DU-145 prostate it was 107%.
As for `O=Cc1cc2ccccc2nc1Nc1nccs1`, the growth is 52.4% in the assay with NCI-H23 lung; 91.8% in the assay with NCI-H322M lung; 62.2% with HOP-62 NSCLC; 81% in the assay with HOP-92 NSCLC; 83.1% in the assay on NCI-H522 lung; 96.9% in the assay with A549/ATCC NSCLC. For the same compound, the results for the growth in the assay on 786-0 renal, in the assay with COLO 205 colon and in the assay on DU-145 prostate were 69%, 69.7% and 80.3%, respectively.
On to `COc1cc(/C=C/C(=O)c2ccc(Cl)cc2)cc(CN2CCCCC2)c1O`, for which the growth with NCI-H23 lung is 92.6%; with NCI-H322M lung, 91.6%; with HOP-62 NSCLC, 94.7%; in the assay with HOP-92 NSCLC, 75.5%; in the assay with NCI-H522 lung, 77.2%; in the assay on A549/ATCC NSCLC it was 94.6%. In addition, the growth is 91.6% in the assay with 786-0 renal and 103% in the assay with DU-145 prostate.
